# Cy5 interf NS3h: Cy5 fluorescence interference, HCV helicase counter-screen | fluorescence interference ratio at 100 µM | Cy5-dT15 DNA with NS3h; actives lie on both sides; signal over control mean, under 1 quenches | hit rate 6% among 16,000 | AID 720488;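 active means compound fluorescence over control fluorescence at most 0.8, a quencher, or at least a set upper limit, an enhancer; inactive means ratio between 0.8 and the set upper limit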
# HCV NS3h FP: hepatitis C NS3 helicase inhibition, primary screen. NS3h Cy5-dT15 DNA binding, fluorescence polarization. inhibition, % at 100 µM. hit rate 1.6% among 16,000;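 active means inhibition above the average over every tested compound plus 3 SD, cut at about 40% in these data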
# HCV NS3h conf: confirmation of hepatitis C virus NS3 helicase inhibitors; hit rate 20% among 240; NS3h binding to Cy5-dT15 DNA, fluorescence polarization; inhibition, % at 100 µM; AID 720485; shares compounds with HCV NS3h FP;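 active means percent inhibition of 50% or more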
# SSB-DNA FP CB: disrupts E. coli SSB binding to DNA in counter-screen. shares compounds with HCV NS3h FP. E. coli SSB binding Cy5-dT15, fluorescence polarization. inhibition, % at 100 µM. hit rate 40% among 240. AID 720486;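 active means inhibition of at least 50%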;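 further: displacers lower Cy5 polarization so higher inhibition means more SSB displaced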
# Target sequence (P0AGE0 whole entry, looked up): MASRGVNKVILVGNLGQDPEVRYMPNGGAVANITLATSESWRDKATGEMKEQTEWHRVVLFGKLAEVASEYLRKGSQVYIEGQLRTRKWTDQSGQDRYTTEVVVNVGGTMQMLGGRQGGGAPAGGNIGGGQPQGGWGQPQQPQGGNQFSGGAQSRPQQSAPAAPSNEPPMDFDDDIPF
# Cy5 SSB fluor CB: Cy5 fluorescence interference in NS3h counter-screen. shares compounds with HCV NS3h FP. Cy5-dT15/E. coli SSB fluorescence interference; actives lie on both sides. fluorescence interference ratio at 100 µM. hit rate 8% among 240. AID 720487;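 active means fluorescence interference ratio at or above 1.2, signal boosting, or at or below 0.8, signal quenching; inactive means ratio between 0.8 and 1.2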;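 further: ratio of compound well signal to mean negative control signal so 1 means no effect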
# Cy5 interf conf: Cy5 fluorescence interference, confirmation counter-screen. shares compounds with HCV NS3h FP. Cy5-dT15 DNA/NS3h fluorescence interference counterscreen. fluorescence interference ratio at 100 µM, hits read low. hit rate 44% among 240;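 active means fluorescence interference ratio at or below 0.8 quencher or at or above a set limitenhancer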;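 further: ratio of compound fluorescence to mean of negative controls so 1 means no interference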
# Numbers without * were called inactive; nt = no result given; + = active, no number. Most compounds without a hit are left out; they make up all but 7.6% or so of the library.
SMILES,Cy5 interf NS3h,HCV NS3h FP,HCV NS3h conf,SSB-DNA FP CB,Cy5 SSB fluor CB,Cy5 interf conf
NC1=NN(c2ccc(N)cc2)CC1,0.076*,+,90*,100*,0*,0.072*
C=CCN1C(=O)/C(=C\c2ccc(C=O)cc2)SC1=S,1.1,10,nt,nt,nt,nt
CCOc1cc(OCC)cc(C(=O)Nc2ccc(Br)cc2)c1,0.98,2,nt,nt,nt,nt
COC(=O)c1ccc(C(=O)Nc2cc(Cl)ccc2Cl)cc1NC(=O)COc1ccc(F)cc1,0.93,12,nt,nt,nt,nt
CC(O)CNC(=O)C1CC(=O)N(c2ccc(Br)cc2)C1 (stereo unspecified),0.98,-1,nt,nt,nt,nt
CN1C(=O)/C(=C\c2cc(Cl)c(O)c(Cl)c2)SC1=S,1,22,nt,nt,nt,nt
Brc1ccc(-c2nc(-c3ccccc3)nc(-c3ccccc3)n2)cc1,1.1,1,nt,nt,nt,nt
O=C(O)CCCNC(=O)c1cn(-c2ccccc2)nc1-c1ccccc1,1,1,nt,nt,nt,nt
O=C1NC(=O)N(c2ccc(Cl)cc2)C(=O)/C1=C/c1cc(Br)c(O)c([N+](=O)[O-])c1,1.1,22,43,76*,0.91,0.81
CC(C)c1ccc(N(CC(=O)N(C)Cc2ccccc2)S(=O)(=O)c2ccccc2)cc1,0.99,14,nt,nt,nt,nt
COc1cccc(OCCOc2ccccc2/C=C2/SC(=S)N(c3ccccc3)C2=O)c1,1,11,nt,nt,nt,nt
Cc1cc(/C=C2\SC(=S)NC2=O)c(C)n1-c1cccc([N+](=O)[O-])c1,0.91,6,nt,nt,nt,nt
Cc1cccc(C(=O)Nc2cc(-c3ccc(F)cc3)[nH]n2)c1,0.99,12,nt,nt,nt,nt
CN1C(=O)NC(=O)/C(=C\c2ccc(Cl)cc2Cl)C1=O,0.94,74*,12,9,1,1
Cc1ccc(S(=O)(=O)Nc2ccc(S(=O)(=O)NC(=O)C(C)C)cc2)cc1,1,-6,nt,nt,nt,nt
O=C(Nc1cc(Cl)ccc1Cl)c1ccc(Cl)c(Cl)c1,1.2,3,nt,nt,nt,nt
C=CCOc1ccc(C=C2C(=O)NC(=S)NC2=O)cc1OC,1,82*,51*,92*,0.93,0.77*
O=C(/C=C/c1ccc(-c2ccc(Cl)cc2)o1)c1ccc([N+](=O)[O-])cc1,1,10,nt,nt,nt,nt
O=C1NN(c2ccccc2)C(=O)/C1=C/c1ccc([N+](=O)[O-])o1,0.77*,82*,52*,117*,0.86,0.9
CC(=O)Nc1ccc(NS(=O)(=O)c2cc(Cl)ccc2Cl)cc1,0.99,1,nt,nt,nt,nt
Cc1ccc(C(=O)N/C(=C\c2ccc(C(C)C)cc2)C(=O)NCC(C)C)cc1,0.9,10,nt,nt,nt,nt
CCOC(=O)c1c(NC(=O)/C=C\C(=O)O)sc(C(=O)Nc2ccccc2)c1C,0.94,19,nt,nt,nt,nt
COc1cc(/C=C2\C(=O)NC(=O)N(c3cc(C)cc(C)c3)C2=O)cc([N+](=O)[O-])c1O,1.1,60*,16,51*,0.85,0.74*
COc1ccc(C(=O)NC(N2CCOCC2)C(Cl)(Cl)Cl)cc1OC (stereo unspecified),0.93,4,nt,nt,nt,nt
Cc1ccc(C)n1-c1ccc(CC(=O)O)cc1,1.1,85*,67*,96*,0.94,0.84
SMILES,Cy5 interf NS3h,HCV NS3h FP,HCV NS3h conf,SSB-DNA FP CB,Cy5 SSB fluor CB,Cy5 interf conf
CCc1c(C#N)c(N)nc(SCC(=O)c2cc3ccccc3oc2=O)c1C#N,1.1,30,-4,3,1,0.76*
CCOc1ccc(N/C=C\C(=O)c2ccc3c(c2)OCO3)c([N+](=O)[O-])c1,1,29,nt,nt,nt,nt
COc1cccc(NC2=C(Cl)C(=O)N(c3cccc(Cl)c3Cl)C2=O)c1,0.95,14,nt,nt,nt,nt
Cc1ccc(N2NC(=O)/C(=C/c3ccc(C)c([N+](=O)[O-])c3)C2=O)cc1Cl,0.93,28,nt,nt,nt,nt
COc1cccc(C2NC(=S)NC(C)=C2C(=O)Nc2ccccc2Cl)c1OC (stereo unspecified),0.97,-9,nt,nt,nt,nt
Cc1ccc(S(=O)(=O)n2cc(C=C3C(=O)NC(=S)NC3=O)c3ccccc32)cc1,0.82,61*,20,82*,0.86,0.85
O=C(CSc1nnc(-c2ccco2)n1-c1ccccc1)Nc1ccccc1[N+](=O)[O-],0.98,4,nt,nt,nt,nt
CCN(CC)CCCCOc1c(C)ccc(C)c1C,0.98,2,nt,nt,nt,nt
CCN(CC)c1ccc(/C=C/c2[nH]c(=O)[nH]c(=O)c2[N+](=O)[O-])c(OC)c1,0.92,54*,9,19,0.87,0.87
O=C(Nc1c(C(=O)N2CCC(Cc3ccccc3)CC2)cnn1-c1ccccc1)c1cccc(F)c1,1,6,nt,nt,nt,nt
O=C(Nc1ccccc1Br)C1CN(S(=O)(=O)c2ccccc2)CCN1S(=O)(=O)c1ccccc1 (stereo unspecified),1.1,-1,nt,nt,nt,nt
O=C1C=CC(=NS(=O)(=O)c2ccc(Cl)cc2)C=C1,0.96,19,nt,nt,nt,nt
CCOc1ccc2nc(SCC(=O)NC(C)c3ccccc3)sc2c1 (stereo unspecified),1,6,nt,nt,nt,nt
CN(C)/C=C/C=C/C=C1\CCC/C(=C\C=C\N(C)C)C1=O,0.91,55*,40,110*,0.86,0.96
CC1(C)CC(=O)C=C(Nc2ccc(NC3=CC(=O)CC(C)(C)C3)cc2)C1,1.2,44*,-1,8,1,0.8*
Cc1ccc([N+](=O)[O-])cc1N1C(=O)C=CC1=O,1.1,87*,44,-3,0.94,0.76*
CN(C)c1ccc(C(=O)Nc2ccc(S(N)(=O)=O)cc2)cc1,0.84,78*,57*,49,0.83,0.78*
O=C(Nc1cc(Cl)cc(Cl)c1)C(c1ccccc1)c1ccccc1,1.1,-7,nt,nt,nt,nt
COc1ccc(N(CC(=O)Nc2ccc(I)cc2)S(C)(=O)=O)cc1,0.99,5,nt,nt,nt,nt
O=C(NCC(c1ccccc1)c1ccccc1)Nc1cccc(Cl)c1,1,3,nt,nt,nt,nt
O=C(Nc1cccc(S(=O)(=O)c2cccc(NC(=O)C(F)(F)F)c2)c1)C(F)(F)F,1.2,2,nt,nt,nt,nt
NC1=NC(=O)/C(=C\c2ccccc2Cl)S1,1.1,8,nt,nt,nt,nt
CCOc1ccc(C(=O)Nc2cc(OC)ccc2OC)cc1[N+](=O)[O-],1.1,89*,16,13,0.93,0.94
CC(=O)NC1=C(N(C)C)C(=O)c2ccccc2C1=O,0.91,-21,nt,nt,nt,nt
COC(=O)c1ccc(-c2ccc(/C=C3/SC(=S)N(c4ccccc4)C3=O)o2)cc1,1,1,nt,nt,nt,nt
SMILES,Cy5 interf NS3h,HCV NS3h FP,HCV NS3h conf,SSB-DNA FP CB,Cy5 SSB fluor CB,Cy5 interf conf
O=C1NC(=S)S/C1=C\c1ccc(Oc2ccc([N+](=O)[O-])cn2)cc1,1,39,26,4,0.98,0.72*
O=C1c2ccccc2-c2onc3ccc(N4CCCCC4)c1c23,1.1,52*,25,71*,1.2*,0.79*
COc1cc(OC)cc(C(=O)Nc2cccc(Cl)c2Cl)c1,1,7,nt,nt,nt,nt
Fc1cccc(Cl)c1Cc1noc(-c2ccc(Br)cc2)n1,1,-1,nt,nt,nt,nt
O=C1c2ccc(S(=O)(=O)c3ccc4c(c3)C(=O)N(CCCO)C4=O)cc2C(=O)N1CCCO,1,7,nt,nt,nt,nt
Cc1ccc(C)n1-c1ccc(OCC(=O)O)cc1,1.4*,82*,78*,95*,0.92,0.83
CCOc1ccc(C2=C/C(=C/c3ccc(OC)cc3)C(=O)O2)cc1,1,9,nt,nt,nt,nt
O=C(Nc1ccc(Cl)c(Cl)c1)c1ccc2c(c1)OCCO2,1.1,39,41,47,0.95,0.86

# High-throughput results deposited in PubChem by Milwaukee Institute for Drug Discovery.
